# Experimental data as given in PMC7862700, “An all-to-all approach to the identification of sequence-specific readers for epigenetic DNA modifications on cytosine”.
# Assays:
# Experiment in all cases: DAPPL (digital affinity profiling via proximity ligation, sequencing); 10 mM Tris-HCl pH 7.5, 50 mM NaCl, 1 mM DTT, 4% glycerol, room temperature, 30 min; GST-TFs on glutathione beads, 16-mer random dsDNA library, 0.1% formaldehyde crosslink after washing; high values mean tight binding
# [1] = target: T1, FEV (Homo sapiens, UniProt Q99581 1-238); conditions: protein: recombinant; tags: N-terminal GST; dsDNA, one strand shown
# T1 sequence: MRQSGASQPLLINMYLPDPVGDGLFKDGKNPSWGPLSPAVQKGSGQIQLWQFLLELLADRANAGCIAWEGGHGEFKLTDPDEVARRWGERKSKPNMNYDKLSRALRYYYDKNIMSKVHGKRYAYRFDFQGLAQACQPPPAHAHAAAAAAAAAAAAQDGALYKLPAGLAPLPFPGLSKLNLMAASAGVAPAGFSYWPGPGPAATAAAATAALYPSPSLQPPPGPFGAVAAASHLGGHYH
# Method in brief: (§1)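 In yeast, human transcription factors were expressed with a GST fusion, then pulled down on glutathione beads and given DNA barcodes. Pooled with a tag-only sample, they were exposed to 200 nmole of a 16-mer random double-stranded DNA library (Tris/NaCl/DTT/glycerol buffer, room temperature, 30 min), washed, crosslinked with 0.1% formaldehyde, proximity-ligated using BsaI/T4 ligase for 1 h at 37 °C, PCR-amplified and read on an Illumina NextSeq500. Each hexamer's frequency of reads for a factor, divided by the matching frequency for the tag-only sample, gives the binding signal.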
# [2] = target: ETV5 (Homo sapiens, UniProt P41161 1-510); conditions: protein: recombinant; tags: N-terminal GST; dsDNA, one strand shown
# Method in brief: as §1
# [3] = target: HSF1 (Homo sapiens, UniProt Q00613 1-529); conditions: protein: recombinant; tags: N-terminal GST; chain copies: 3; dsDNA, one strand shown
# Method in brief: as §1
# [4] = target: T2, SPIC (Homo sapiens, UniProt Q8N5J4 1-248); conditions: protein: recombinant; tags: N-terminal GST; dsDNA, one strand shown
# T2 sequence: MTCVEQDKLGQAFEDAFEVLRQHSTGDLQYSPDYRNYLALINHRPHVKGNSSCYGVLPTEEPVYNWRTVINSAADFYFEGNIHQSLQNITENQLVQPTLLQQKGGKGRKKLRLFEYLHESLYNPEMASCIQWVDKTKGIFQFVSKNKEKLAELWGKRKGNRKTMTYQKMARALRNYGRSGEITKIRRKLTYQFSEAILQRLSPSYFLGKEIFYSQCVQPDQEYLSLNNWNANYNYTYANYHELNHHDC
# Method in brief: as §1
# [5] = target: ELF4 (Homo sapiens, UniProt Q99607 1-663); conditions: protein: recombinant; tags: N-terminal GST; dsDNA, one strand shown
# Method in brief: as §1
# [6] = target: T3, ELK4 (Homo sapiens, UniProt P28324-2 1-405); conditions: protein: recombinant; tags: N-terminal GST; dsDNA, one strand shown
# T3 sequence: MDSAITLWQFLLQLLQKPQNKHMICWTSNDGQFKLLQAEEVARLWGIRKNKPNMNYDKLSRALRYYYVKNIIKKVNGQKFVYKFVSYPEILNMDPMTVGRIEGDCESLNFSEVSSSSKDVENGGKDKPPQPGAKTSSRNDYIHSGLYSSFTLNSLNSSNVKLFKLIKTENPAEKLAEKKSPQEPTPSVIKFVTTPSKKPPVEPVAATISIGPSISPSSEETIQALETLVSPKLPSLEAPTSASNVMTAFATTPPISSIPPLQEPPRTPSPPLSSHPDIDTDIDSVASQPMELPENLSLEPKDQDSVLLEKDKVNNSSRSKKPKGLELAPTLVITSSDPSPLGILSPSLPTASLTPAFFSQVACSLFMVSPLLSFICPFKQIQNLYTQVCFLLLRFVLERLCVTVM
# Method in brief: as §1
# [7] = target: T4, ETV2 (Homo sapiens, UniProt O00321 1-342); conditions: protein: recombinant; tags: N-terminal GST; dsDNA, one strand shown
# T4 sequence: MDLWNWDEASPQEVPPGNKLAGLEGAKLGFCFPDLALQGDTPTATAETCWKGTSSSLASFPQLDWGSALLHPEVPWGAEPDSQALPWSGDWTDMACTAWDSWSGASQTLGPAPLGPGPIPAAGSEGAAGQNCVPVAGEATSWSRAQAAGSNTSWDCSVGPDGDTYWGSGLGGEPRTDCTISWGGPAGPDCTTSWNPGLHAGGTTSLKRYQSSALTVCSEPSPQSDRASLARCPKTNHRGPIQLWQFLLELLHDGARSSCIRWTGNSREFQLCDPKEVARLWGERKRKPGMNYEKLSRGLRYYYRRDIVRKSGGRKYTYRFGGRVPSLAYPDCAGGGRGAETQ
# Method in brief: as §1
# [8] = target: T5, ELF3 (Homo sapiens, UniProt P78545 1-371); conditions: protein: recombinant; tags: N-terminal GST; dsDNA, one strand shown
# T5 sequence: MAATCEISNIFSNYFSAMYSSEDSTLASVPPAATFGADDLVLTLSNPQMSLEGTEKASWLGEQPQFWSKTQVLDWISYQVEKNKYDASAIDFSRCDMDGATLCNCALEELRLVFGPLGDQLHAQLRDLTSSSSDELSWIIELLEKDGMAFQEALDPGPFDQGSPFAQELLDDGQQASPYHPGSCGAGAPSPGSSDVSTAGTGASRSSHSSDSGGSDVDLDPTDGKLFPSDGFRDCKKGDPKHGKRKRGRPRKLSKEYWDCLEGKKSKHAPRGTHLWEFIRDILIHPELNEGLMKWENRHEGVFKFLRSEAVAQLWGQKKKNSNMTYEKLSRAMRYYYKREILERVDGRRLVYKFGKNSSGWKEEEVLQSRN
# Method in brief: as §1
# [9] = target: CRX (Homo sapiens, UniProt O43186 1-299); conditions: protein: recombinant; tags: N-terminal GST; dsDNA, one strand shown
# Method in brief: as §1
# [10] = target: ETV1 (Homo sapiens, UniProt P50549 1-477); conditions: protein: recombinant; tags: N-terminal GST; dsDNA, one strand shown
# Method in brief: as §1
# [11] = target: T6, ERF (Homo sapiens, UniProt P50548 1-548); conditions: protein: recombinant; tags: N-terminal GST; dsDNA, one strand shown
# T6 sequence: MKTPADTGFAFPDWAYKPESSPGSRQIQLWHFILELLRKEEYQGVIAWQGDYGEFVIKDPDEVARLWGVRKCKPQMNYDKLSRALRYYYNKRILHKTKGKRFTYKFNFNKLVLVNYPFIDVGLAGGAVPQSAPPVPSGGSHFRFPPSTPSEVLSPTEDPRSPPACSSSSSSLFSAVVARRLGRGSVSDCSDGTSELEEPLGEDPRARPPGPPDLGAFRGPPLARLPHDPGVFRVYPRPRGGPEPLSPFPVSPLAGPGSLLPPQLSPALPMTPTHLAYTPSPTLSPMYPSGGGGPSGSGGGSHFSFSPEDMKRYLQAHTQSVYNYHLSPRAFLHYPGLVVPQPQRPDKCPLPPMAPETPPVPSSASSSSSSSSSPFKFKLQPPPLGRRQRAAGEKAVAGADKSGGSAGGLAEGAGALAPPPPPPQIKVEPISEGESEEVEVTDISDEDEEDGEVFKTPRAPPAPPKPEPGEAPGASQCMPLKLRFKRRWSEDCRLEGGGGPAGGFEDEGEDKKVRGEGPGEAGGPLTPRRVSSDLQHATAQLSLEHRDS
# Method in brief: as §1
# [12] = target: T7, ETV3L (Homo sapiens, UniProt Q6ZN32 1-361); conditions: protein: recombinant; tags: N-terminal GST; dsDNA, one strand shown
# T7 sequence: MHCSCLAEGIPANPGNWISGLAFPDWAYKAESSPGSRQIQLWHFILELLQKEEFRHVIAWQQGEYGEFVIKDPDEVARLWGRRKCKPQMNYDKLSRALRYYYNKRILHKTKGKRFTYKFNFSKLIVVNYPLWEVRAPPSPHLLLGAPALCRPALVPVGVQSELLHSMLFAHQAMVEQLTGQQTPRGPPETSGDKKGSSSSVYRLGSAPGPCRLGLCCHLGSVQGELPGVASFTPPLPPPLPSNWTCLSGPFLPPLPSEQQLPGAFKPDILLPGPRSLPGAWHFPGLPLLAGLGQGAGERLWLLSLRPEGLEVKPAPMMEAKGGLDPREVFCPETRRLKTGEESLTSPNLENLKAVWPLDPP
# Method in brief: as §1
# [13] = target: T8, ETS2 (Homo sapiens, UniProt P15036 1-469); conditions: protein: recombinant; tags: N-terminal GST; dsDNA, one strand shown
# T8 sequence: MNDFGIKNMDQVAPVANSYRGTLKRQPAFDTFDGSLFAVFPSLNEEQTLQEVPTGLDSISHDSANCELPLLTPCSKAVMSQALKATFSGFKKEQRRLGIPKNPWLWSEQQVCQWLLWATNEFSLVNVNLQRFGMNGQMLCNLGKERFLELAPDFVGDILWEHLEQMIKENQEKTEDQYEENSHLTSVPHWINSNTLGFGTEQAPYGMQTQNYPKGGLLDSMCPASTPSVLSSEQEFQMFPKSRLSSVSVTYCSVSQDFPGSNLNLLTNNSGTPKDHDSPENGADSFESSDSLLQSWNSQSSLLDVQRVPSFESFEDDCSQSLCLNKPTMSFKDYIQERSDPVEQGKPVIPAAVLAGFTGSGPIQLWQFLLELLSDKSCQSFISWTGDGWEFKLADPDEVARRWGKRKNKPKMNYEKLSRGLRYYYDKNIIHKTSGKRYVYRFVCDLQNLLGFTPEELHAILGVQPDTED
# Method in brief: as §1
# [14] = target: T9, SPDEF (Homo sapiens, UniProt O95238 1-335); conditions: protein: recombinant; tags: N-terminal GST; dsDNA, one strand shown
# T9 sequence: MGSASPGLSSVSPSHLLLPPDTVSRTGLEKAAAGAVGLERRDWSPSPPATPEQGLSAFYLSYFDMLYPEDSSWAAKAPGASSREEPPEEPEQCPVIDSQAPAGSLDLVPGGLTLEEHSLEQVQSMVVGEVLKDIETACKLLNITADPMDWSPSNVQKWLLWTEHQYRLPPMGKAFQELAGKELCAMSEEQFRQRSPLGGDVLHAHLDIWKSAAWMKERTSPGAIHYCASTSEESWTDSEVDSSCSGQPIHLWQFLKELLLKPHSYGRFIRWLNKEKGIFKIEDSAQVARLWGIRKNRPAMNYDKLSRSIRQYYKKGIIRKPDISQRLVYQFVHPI
# Method in brief: as §1
# [15] = target: T10, ETV7 (Homo sapiens, UniProt Q9Y603 1-341); conditions: protein: recombinant; tags: N-terminal GST; dsDNA, one strand shown
# T10 sequence: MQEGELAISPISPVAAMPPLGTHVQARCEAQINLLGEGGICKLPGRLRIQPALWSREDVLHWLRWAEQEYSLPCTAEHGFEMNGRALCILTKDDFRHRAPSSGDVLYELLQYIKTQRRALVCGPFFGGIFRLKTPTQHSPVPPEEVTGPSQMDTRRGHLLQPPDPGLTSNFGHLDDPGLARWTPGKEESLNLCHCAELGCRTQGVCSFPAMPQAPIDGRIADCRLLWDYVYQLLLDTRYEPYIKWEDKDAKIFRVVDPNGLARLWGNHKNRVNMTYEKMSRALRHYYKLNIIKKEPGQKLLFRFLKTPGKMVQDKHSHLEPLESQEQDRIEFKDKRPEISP
# Method in brief: as §1
# [16] = target: T11, ELF5 (Homo sapiens, UniProt Q9UKW6-2 1-255); conditions: protein: recombinant; tags: N-terminal GST; dsDNA, one strand shown
# T11 sequence: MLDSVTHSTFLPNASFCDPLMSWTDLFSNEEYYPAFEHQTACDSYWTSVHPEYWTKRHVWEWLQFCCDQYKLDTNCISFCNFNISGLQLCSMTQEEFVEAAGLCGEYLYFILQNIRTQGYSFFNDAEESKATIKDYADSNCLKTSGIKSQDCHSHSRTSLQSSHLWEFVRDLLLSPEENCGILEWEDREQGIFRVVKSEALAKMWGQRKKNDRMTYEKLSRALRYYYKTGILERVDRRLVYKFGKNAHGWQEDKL
# Method in brief: as §1
# [17] = target: T12, ETV3 (Homo sapiens, UniProt P41162-2 1-143); conditions: protein: recombinant; tags: N-terminal GST; dsDNA, one strand shown
# T12 sequence: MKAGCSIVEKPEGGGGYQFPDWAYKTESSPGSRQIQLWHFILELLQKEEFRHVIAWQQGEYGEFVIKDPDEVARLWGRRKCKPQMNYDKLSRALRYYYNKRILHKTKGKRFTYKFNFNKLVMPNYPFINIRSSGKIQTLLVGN
# Method in brief: as §1
# [18] = target: ETV6 (Homo sapiens, UniProt P41212 1-452); conditions: protein: recombinant; tags: N-terminal GST; dsDNA, one strand shown
# Method in brief: as §1
# Chain of ETV1 (P50549 whole entry): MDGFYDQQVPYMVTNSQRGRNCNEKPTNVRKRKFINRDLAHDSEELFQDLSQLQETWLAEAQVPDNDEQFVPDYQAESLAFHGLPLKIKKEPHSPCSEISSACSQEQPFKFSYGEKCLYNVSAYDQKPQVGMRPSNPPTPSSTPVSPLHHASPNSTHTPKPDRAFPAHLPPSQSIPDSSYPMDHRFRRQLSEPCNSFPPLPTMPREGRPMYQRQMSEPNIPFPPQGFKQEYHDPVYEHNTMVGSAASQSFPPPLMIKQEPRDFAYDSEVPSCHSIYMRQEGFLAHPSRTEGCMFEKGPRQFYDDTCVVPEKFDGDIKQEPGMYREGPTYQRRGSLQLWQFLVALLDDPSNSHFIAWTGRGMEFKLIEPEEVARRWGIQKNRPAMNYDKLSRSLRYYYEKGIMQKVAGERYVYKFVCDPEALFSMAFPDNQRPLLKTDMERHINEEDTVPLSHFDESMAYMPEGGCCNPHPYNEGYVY
# Chain of ETV5 (P41161 whole entry): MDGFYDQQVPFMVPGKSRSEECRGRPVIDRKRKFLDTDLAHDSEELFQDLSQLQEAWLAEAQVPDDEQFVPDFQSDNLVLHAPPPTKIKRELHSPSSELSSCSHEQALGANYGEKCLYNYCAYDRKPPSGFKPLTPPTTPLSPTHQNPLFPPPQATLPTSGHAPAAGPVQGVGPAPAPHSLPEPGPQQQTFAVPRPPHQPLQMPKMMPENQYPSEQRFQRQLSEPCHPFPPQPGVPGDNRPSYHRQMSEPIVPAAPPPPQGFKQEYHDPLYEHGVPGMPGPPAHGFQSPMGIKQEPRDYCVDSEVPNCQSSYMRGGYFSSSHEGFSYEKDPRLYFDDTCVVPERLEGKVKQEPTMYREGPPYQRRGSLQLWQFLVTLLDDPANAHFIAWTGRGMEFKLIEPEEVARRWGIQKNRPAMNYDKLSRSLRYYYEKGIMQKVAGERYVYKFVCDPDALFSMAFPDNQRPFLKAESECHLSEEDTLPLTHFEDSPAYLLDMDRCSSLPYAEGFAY
# Chain of CRX (O43186 whole entry): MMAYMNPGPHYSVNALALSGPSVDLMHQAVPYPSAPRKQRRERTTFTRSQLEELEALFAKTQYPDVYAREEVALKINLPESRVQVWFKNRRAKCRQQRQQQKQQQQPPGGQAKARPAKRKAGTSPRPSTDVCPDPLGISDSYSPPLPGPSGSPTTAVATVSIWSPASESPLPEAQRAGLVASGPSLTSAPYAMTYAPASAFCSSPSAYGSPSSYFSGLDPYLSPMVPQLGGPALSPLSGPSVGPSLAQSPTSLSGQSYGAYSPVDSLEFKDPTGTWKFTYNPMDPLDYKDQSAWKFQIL
# Chain of ELF4 (Q99607 whole entry): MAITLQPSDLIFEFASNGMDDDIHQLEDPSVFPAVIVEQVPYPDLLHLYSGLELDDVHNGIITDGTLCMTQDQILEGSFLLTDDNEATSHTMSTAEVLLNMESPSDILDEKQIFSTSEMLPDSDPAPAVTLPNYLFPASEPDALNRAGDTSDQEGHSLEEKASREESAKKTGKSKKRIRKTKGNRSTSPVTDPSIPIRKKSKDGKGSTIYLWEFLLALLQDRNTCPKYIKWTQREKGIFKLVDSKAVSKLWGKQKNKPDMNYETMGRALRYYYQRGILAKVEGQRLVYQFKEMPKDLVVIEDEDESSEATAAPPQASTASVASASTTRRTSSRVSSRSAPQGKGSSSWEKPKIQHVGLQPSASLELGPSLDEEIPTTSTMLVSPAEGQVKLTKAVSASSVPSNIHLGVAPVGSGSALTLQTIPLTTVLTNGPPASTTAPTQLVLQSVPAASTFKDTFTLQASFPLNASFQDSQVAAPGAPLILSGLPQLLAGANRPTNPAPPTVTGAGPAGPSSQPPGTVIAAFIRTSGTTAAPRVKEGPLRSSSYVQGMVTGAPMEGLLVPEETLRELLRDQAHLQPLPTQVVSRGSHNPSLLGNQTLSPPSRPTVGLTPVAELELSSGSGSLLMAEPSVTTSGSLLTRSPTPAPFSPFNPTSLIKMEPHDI
# Chain of HSF1 (Q00613 whole entry): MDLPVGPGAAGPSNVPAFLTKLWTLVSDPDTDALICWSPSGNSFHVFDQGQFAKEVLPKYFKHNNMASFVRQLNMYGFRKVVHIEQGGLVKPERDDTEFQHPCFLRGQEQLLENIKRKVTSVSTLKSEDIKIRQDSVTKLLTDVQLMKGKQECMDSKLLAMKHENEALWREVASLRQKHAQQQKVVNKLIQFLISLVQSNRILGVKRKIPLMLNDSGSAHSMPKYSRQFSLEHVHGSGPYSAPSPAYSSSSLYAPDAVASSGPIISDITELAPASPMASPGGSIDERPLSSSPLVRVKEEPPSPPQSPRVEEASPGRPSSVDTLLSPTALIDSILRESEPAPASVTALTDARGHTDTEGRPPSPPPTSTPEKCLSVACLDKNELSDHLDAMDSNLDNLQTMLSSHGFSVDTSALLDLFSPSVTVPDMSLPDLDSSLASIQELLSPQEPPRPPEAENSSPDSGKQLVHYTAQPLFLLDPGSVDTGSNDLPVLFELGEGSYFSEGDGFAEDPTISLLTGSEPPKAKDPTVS
# Chain of ETV6 (P41212 whole entry): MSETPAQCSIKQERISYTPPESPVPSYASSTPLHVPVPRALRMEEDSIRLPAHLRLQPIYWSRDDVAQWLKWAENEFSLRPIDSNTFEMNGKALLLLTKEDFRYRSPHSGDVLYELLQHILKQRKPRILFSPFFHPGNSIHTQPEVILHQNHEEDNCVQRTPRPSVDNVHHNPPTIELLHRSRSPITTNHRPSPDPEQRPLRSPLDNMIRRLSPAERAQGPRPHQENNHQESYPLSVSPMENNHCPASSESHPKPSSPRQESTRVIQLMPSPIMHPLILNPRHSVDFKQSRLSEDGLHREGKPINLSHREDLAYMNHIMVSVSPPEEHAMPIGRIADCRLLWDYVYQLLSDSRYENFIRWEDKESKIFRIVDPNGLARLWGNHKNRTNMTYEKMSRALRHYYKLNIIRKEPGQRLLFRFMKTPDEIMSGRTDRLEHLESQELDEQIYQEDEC
sequence,measurement,setting,value
TTCGCC,binding signal,[1],"1.19 fold enrichment (6-mer frequency, TF over GST control)"
same,binding signal,[2],"1.13 fold enrichment (6-mer frequency, TF over GST control)"
same,binding signal,[3],"1.14 fold enrichment (6-mer frequency, TF over GST control)"
same,binding signal,[4],"1.32 fold enrichment (6-mer frequency, TF over GST control)"
same,binding signal,[5],"1.05 fold enrichment (6-mer frequency, TF over GST control)"
same,binding signal,[6],"1.08 fold enrichment (6-mer frequency, TF over GST control)"
same,binding signal,[7],"1.1 fold enrichment (6-mer frequency, TF over GST control)"
same,binding signal,[8],"1.08 fold enrichment (6-mer frequency, TF over GST control)"
same,binding signal,[9],"1 fold enrichment (6-mer frequency, TF over GST control)"
same,binding signal,[10],"1.13 fold enrichment (6-mer frequency, TF over GST control)"
same,binding signal,[11],"1.14 fold enrichment (6-mer frequency, TF over GST control)"
same,binding signal,[12],"1.27 fold enrichment (6-mer frequency, TF over GST control)"
same,binding signal,[13],"1.12 fold enrichment (6-mer frequency, TF over GST control)"
same,binding signal,[14],"1.1 fold enrichment (6-mer frequency, TF over GST control)"
same,binding signal,[15],"1.18 fold enrichment (6-mer frequency, TF over GST control)"
same,binding signal,[16],"1.04 fold enrichment (6-mer frequency, TF over GST control)"
same,binding signal,[17],"1.08 fold enrichment (6-mer frequency, TF over GST control)"
same,binding signal,[18],"1.16 fold enrichment (6-mer frequency, TF over GST control)"
